Each structure is given as a SMILES string. Several values for one entry are separate records, joined by “and”; a condition that tells them apart may be missing. Equal entries are not always repeated. Values without a mark were called inactive. Records with an inconclusive call do not appear. Activity calls are given as the source filed them. Unless noted, calls come from the whole dose curve. Some results are limits rather than exact numbers.

Assay [1] deals with Lysosomal acid glucosylceramidase (Homo sapiens) (UniProt P04062). The assay can be described thus: Glucocerebrosidase-p2 (AID 348; in the data active = potency below about 10 µM; note: potency is the fitted concentration of half-maximal effect). The settings on record: purified GBA, blue fluorogenic substrate, 40 min. In a few lines:
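Normal human glucocerebrosidase (0.2 nM) with blue fluorogenic substrate (80 uM final) in citrate/phosphate pH 5.9 with 10mM sodium taurocholate, 0.01% tween-20; 40 min RT, NaOH/glycine stop; fluorescence Ex 365/Em 440; AC50 from a titration from 0.6 nM upwards.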

The nature of assay [2]: AP1 Signaling Pathway (AID 357; active = well fitted curve in either direction with a large enough effect, not every such curve was filed as active;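 note: ME-180 reporter cells stimulated with EGF at its EC50 level; % is set by controls: 0 for no effect and ±100 for the full control effect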). Conditions: ME-180 AP-1-bla reporter, EGF-induced, beta-lactamase ratio, 5 h; series mostly up to 38 µM. In a few lines: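 AP-1-bla ME-180 cells, Opti-MEM + 0.5% dialyzed FBS, plated overnight 37 °C. Cpd titration + EC50 EGF, 5 h 37 °C. CCF4 2.5 h RT; ex 405, em 460/530 ratio → %activity, AC50.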
In assay [3] the target is Cytochrome P450 1A2 (Homo sapiens) (UniProt P05177). In words: p450-cyp1a2 (AID 410).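 For activity change, negative = inhibition: -100% = full effect of reference inhibitor.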 Note: potency is the fitted concentration of half-maximal effect. The settings on record: recombinant CYP1A2, luciferin-ME demethylation, luminescence; series mostly up to 57 µM. In a few lines:
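Luminescent demethylation readout: Luciferin-ME (100uM, equal to Km) turned over by 20nM CYP1A2 for 60 min at room temperature after NADPH regeneration addition, following 10 min compound preincubation. Normalization used 57 uM furafylline as full inhibition.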

Assay [4] can be described thus: NFAT Signaling Pathway (AID 444; active = well fitted curve in either direction with a large enough effect, not every such curve was filed as active;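 note: carbachol stimulus at about its EC50 of 1 µM final; % is set by controls: 0 for no effect and ±100 for the full control effect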). Conditions: Jurkat NFAT-bla M1, carbachol, beta-lactamase ratio, 5 h; series mostly up to 38 µM. In a few lines: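 Jurkat cells carrying an NFAT-driven β-lactamase reporter and co-transfected muscarinic M1 receptor were treated with compound plus carbachol (1 uM final, an EC50 level) for 5 h at 37 °C. CCF4 loading followed for 1 h at RT; 460/530 nm ratio gave %activity.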

Assay [5] in a line: Stat Signaling Pathway (AID 446; active = well fitted curve in either direction with a large enough effect, not every such curve was filed as active;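 note: ME-180 cervical cancer cells given 40 pM IL-6 alongside compound; SIE-controlled beta-lactamase reporter measured as 460/530 nm FRET emission ratio; % is set by controls: 0 for no effect and ±100 for the full control effect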). Conditions: ME-180 (cervical carcinoma) SIE beta-lactamase reporter, IL-6 stimulated, 5 h; series mostly up to 17.2 µM. In a few lines:
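FRET read-out (405 nm excitation, 460/530 nm emission) of a beta-lactamase reporter under a STAT-inducible element in ME-180 cervical carcinoma cells. Cells with compound receive 40 pM IL-6 for 5 h. Values are normalised to AC90 stimulation and AC90 JAK-inhibitor controls.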

Assay [6] addresses Glucocorticoid receptor (Homo sapiens) (UniProt P04150). In words: GR-EFC Redistribution (AID 451). Note: potency is the fitted concentration of half-maximal effect. The settings on record: CHO-K1 GR-EFC translocation, beta-gal luminescence, 2 h. In a few lines:
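CHO-K1 cells stably expressing nuclear-localized β-gal enzyme acceptor and GR fused C-terminally to the enzyme donor fragment; ligand-driven nuclear translocation restores β-gal by complementation. Compounds titrated up to 46 uM final, 2 h at 37 °C; luminescence read.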

For assay [7], the target named is Mitogen-activated protein kinase 10 (Mus musculus) (UniProt Q61831). The assay can be described thus: JNK3 AlphaScreen Assay (AID 530; active = well fitted curve in either direction with a large enough effect, not every such curve was filed as active;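 note: kinase came from lysate of stimulated human HepG2 cells; % is set by controls: 0 for no effect and ±100 for the full control effect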). Conditions: JNK3 lysate, c-Jun phosphorylation; series mostly up to 57.1 µM. The method, boiled down: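 Phosphorylation of biotinylated GST-cJun(1-79) at Ser73 is measured by AlphaScreen proximity luminescence. Enzyme is JNK3 in HepG2 lysates activated with interleukin-1beta and tumor necrosis factor alpha; ATP is 10 uM final.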

The target in assay [8] is Glucocorticoid receptor (Homo sapiens) (UniProt P04150). The assay can be described thus: GR-GFP Redistribution (AID 450;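 active = compounds whose dose series gives a full or clear partial fitted curve of increased nuclear translocation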; note: potency is the fitted concentration of half-maximal effect). Conditions: U2OS GR-GFP nuclear translocation, laser cytometry, 2 h.
Chain of Glucocorticoid receptor (Homo sapiens) (P04150 whole entry, looked up, the tested form may be a part): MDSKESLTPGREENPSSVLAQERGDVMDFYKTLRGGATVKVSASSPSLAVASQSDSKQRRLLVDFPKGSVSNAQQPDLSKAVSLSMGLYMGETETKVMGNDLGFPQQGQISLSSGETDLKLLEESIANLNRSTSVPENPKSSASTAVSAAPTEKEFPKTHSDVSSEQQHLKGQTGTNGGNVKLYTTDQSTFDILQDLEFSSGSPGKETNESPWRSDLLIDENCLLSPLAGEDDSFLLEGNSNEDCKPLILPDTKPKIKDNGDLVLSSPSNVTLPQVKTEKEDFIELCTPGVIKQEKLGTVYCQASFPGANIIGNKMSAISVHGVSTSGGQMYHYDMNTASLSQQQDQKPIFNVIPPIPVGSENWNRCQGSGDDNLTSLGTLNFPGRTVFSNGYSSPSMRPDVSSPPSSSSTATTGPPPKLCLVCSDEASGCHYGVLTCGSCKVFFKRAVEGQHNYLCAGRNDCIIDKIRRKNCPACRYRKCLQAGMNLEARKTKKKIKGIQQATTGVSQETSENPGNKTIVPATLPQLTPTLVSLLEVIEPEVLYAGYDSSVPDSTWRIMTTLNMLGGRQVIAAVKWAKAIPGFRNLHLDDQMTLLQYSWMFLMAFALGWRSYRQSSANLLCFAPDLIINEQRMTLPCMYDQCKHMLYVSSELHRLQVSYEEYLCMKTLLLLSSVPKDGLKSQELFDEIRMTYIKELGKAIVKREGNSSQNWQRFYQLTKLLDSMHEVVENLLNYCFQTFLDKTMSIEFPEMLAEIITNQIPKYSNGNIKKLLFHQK
Assay [9] can be described thus: Cell Viability - BJ (AID 421).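 Note: potency is the fitted concentration of half-maximal effect; cells exposed to compound for 40 hours at 37 °C before readout.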 The settings on record: BJ fibroblast viability, qHTS. In a few lines:
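Cytotoxicity as drop in intracellular ATP (CellTiter-Glo, 20 min RT) after 40 hr compound exposure of BJ fibroblasts at 37 °C. Titrations scaled between DMSO and 100 uM tamoxifen, Hill-fitted for AC50.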

Assay [10] in a line: Cell Viability - Jurkat (AID 426;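 active = dose-dependent loss of cell ATP signal giving a full or clear fitted curve, ranked by lower potency value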; note: potency is the fitted concentration of half-maximal effect). Conditions: qHTS. In a few lines: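 Cytotoxicity taken as drop in cellular ATP (CellTiter-Glo luminescence, 20 min room temperature) after 40 hr, 37C treatment of 5000 Jurkat Clone E6-1 cells per well; concentration-response fitted with Hill equation for AC50.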
Assay [11] can be described thus: Cell Viability - Hek293 (AID 427;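 active = compounds whose dose-response curve shows a full or clear partial loss of cell viability, called from curve shape rather than a numeric limit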;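 note: potency is the fitted concentration of half-maximal effect; cells exposed to compound for 40 hours at 37 °C before reading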). Conditions: qHTS. The method, boiled down:
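Luminescent ATP content (CellTiter-Glo, 20 min at room temperature) was measured after a 40 hr, 37 °C compound exposure of HEK293 cells. AC50 values came from Hill-equation fits of qHTS concentration-response data normalized to DMSO and 100 uM tamoxifen.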

Assay [12] can be described thus: Cell Viability - HepG2 (AID 433). Note: potency is the fitted concentration of half-maximal effect. Conditions: qHTS. The method, boiled down:
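In this qHTS format, a 40 h, 37 °C compound incubation of HepG2 cells in complete medium precedes a 20 min CellTiter-Glo step at room temperature. Tamoxifen and doxorubicin serve as positive controls; Hill-equation fits yield AC50.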

A short description of assay [13]: Cell Viability - MRC5 (AID 434).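 Note: potency is the fitted concentration of half-maximal effect; potency reflects cytotoxicity seen as loss of intracellular ATP.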 Conditions: MRC5 lung fibroblast viability, qHTS. In a few lines: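 Decrease in intracellular ATP, quantified by luciferase light output, reflects compound toxicity toward MRC5 cells exposed for 40 hr in complete culture medium. Concentration-response curves, scaled between DMSO and 100 uM tamoxifen, gave AC50 values.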
A short description of assay [14]: Cell Viability - SK-N-SH (AID 435). Note: potency is the fitted concentration of half-maximal effect. Conditions: SK-N-SH neuroblastoma cell viability qHTS. In a few lines:
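Human neuroblastoma line, 40 h exposure at 37 °C, ATP quantified via luciferase luminescence; DMSO and 100 uM tamoxifen define 0 and 100% inhibition for AC50 fitting.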

The nature of assay [15]: Cell Viability - N2a (AID 540; active = well fitted curve in the direction sought with a large enough effect; an effect the other way counts as inactive or inconclusive;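 note: plate controls were DMSO alone for no effect and tamoxifen control for full effect; nearly all actives have a fitted effect of over 45% in size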). Conditions: N2a mouse neuroblastoma cell viability; series mostly up to 92.2 µM. The method, boiled down:
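CellTiter-Glo ATP luminescence, read 20 min after reagent at room temperature, reported viability following 40 h compound treatment at 37 °C. N2a mouse neuroblastoma cells seeded 1500/well; Hill equation gave AC50.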

Assay [16] in a line: Cell Viability - NIH 3T3 (AID 541; active = well fitted curve in the direction sought with a large enough effect; an effect the other way counts as inactive or inconclusive;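 note: plate controls were DMSO alone for no effect and tamoxifen positive control for full effect; nearly all actives have a fitted effect of over 25% in size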). Conditions: NIH 3T3 cell viability, qHTS; series mostly up to 92.2 µM. In a few lines: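 Intracellular ATP (CellTiter-Glo luminescence, 20 min at room temperature) measured after 40 hr compound exposure at 37 °C of 1000 NIH 3T3 mouse fibroblasts/well in complete medium; AC50 derived by Hill-equation modelling of qHTS concentration-response curves.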

Assay [17] can be described thus: Cell Viability - HUV-EC-C (AID 542; active = well fitted curve in the direction sought with a large enough effect; an effect the other way counts as inactive or inconclusive; note: % is set by controls: 0 for no effect and ±100 for the full control effect; nearly all actives have a fitted effect of over 35% in size). The settings on record: HUV-EC-C endothelial cell viability, qHTS; series mostly up to 92.2 µM. The method, boiled down: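 CellTiter-Glo luminescence measured ATP loss in HUV-EC-C cells (1000/well) after 40 hr compound exposure at 37 °C, in complete culture medium. Concentration-response data were Hill-fitted to give AC50.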

Assay [18] can be described thus: Cell Viability - H-4-II-E (AID 543; active = well fitted curve in the direction sought with a large enough effect; an effect the other way counts as inactive or inconclusive; note: % is set by controls: 0 for no effect and ±100 for the full control effect; nearly all actives have a fitted effect of over 35% in size). Conditions: H-4-II-E rat hepatoma viability; series mostly up to 92.2 µM. In a few lines: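 CellTiter-Glo luminescence (intracellular ATP) measured after 40 h compound exposure at 37 °C in H-4-II-E rat hepatoma cells seeded at 1500/well. Values are AC50s fitted with the standard Hill equation.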
Assay [19] can be described thus: Cell Viability - SH-SY5Y (AID 544; active = well fitted curve in the direction sought with a large enough effect; an effect the other way counts as inactive or inconclusive;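 note: 0% = DMSO alone and -100% = 100 µM tamoxifen; nearly all actives have a fitted effect of over 55% in size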). The settings on record: SH-SY5Y neuroblastoma cell viability; series mostly up to 92.2 µM. The method, boiled down: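 Cytotoxicity measured via ATP-dependent luciferase luminescence (CellTiter-Glo) following 40 h, 37 °C exposure of 1500 SH-SY5Y cells per well. Concentration-response data were fitted with the standard Hill equation to give AC50.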

A short description of assay [20]: Cell Viability - Renal Proximal Tubule (AID 545; active = well fitted curve in the direction sought with a large enough effect; an effect the other way counts as inactive or inconclusive;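 note: 0% = DMSO only and -100% = 100 µM tamoxifen; nearly all actives have a fitted effect of over 40% in size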). Conditions: renal proximal tubule cells viability, primary cells of rat origin; series mostly up to 91.7 µM. In a few lines:
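In this qHTS format, normal rat kidney-derived proximal tubule cells in complete culture medium receive compound titrations, then sit 40 hours at 37 °C before luciferase-based ATP quantitation; potency is reported as AC50 from concentration-response curves.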

Chain of Cytochrome P450 1A2 (Homo sapiens) (P05177 whole entry, looked up): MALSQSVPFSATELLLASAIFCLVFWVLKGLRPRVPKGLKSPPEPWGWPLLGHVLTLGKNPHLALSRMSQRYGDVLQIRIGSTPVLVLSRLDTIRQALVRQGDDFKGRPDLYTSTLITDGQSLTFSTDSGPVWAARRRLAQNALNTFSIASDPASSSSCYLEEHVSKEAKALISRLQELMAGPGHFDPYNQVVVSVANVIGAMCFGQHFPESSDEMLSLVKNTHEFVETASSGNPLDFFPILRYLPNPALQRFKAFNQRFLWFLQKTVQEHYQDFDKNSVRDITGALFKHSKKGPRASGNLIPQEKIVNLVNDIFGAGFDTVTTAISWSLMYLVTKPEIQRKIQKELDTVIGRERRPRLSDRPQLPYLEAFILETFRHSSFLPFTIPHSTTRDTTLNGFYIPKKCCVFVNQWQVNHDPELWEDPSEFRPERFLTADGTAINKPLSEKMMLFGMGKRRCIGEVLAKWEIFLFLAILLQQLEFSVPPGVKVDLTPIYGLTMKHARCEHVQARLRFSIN
Chain of Lysosomal acid glucosylceramidase (Homo sapiens) (P04062 whole entry, looked up): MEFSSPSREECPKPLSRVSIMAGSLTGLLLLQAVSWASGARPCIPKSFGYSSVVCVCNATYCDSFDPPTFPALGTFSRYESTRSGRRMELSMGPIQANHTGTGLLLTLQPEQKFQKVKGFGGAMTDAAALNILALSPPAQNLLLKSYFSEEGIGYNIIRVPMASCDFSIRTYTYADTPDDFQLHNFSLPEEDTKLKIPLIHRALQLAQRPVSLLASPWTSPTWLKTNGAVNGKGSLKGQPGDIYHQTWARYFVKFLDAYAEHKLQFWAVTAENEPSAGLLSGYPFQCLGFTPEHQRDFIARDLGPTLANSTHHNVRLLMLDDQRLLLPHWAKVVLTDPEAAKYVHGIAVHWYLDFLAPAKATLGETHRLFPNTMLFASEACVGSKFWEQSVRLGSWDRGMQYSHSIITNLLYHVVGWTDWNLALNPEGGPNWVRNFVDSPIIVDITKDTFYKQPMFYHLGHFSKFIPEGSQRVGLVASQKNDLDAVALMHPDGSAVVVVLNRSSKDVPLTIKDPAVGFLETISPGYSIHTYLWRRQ

`O=C(O)c1cc2ccccc2c(Cc2c(O)c(C(=O)O)cc3ccccc23)c1O`: the Potency is over 11.4 µM in [1] and over 9.22 µM in assay [6]. For the same compound, the activity change, negative = inhibition was 13.4% [at 7.69 µM] in assay [2], -4% [at 2.29 µM] in assay [3], 6.69% [at 7.69 µM] in [4] and 3.49% [at 11.4 µM] in assay [7]. The outcome in [5] was inactive.
`C[C@]12CC[C@@H]3c4ccc(OS(=O)(=O)O)cc4CC[C@H]3[C@@H]1CCC2=O`: the outcome in assay [2], in [4] and in [5] was inactive. For the same compound, the Potency in assay [8] was over 20.6 µM.
On to `C=Cc1ccccc1`, for which the Potency in assay [9], in assay [10], in assay [11], in [12], in assay [13] and in [14] was over 92 µM each time. In addition, the outcome in assay [7], in assay [15], in assay [16], in assay [17], in [18] and in [19] was inactive. Besides, the outcome in assay [20] was inactive.
As for `COC1=CC(=O)C[C@@H](C)[C@@]12Oc1c(Cl)c(OC)cc(OC)c1C2=O`, the Potency result in [3] is “inactive”. The Potency in assay [8] and in [6] was over 46 µM in each case. Also, in assay [7], the call was inactive.
In the case of `COc1cc(C[C@H]2C(=O)OC[C@@H]2Cc2ccc(OC)c(OC)c2)ccc1O`, the Potency in assay [3] was 31.6 µM (active); in assay [6], over 46 µM. The outcome in [7] was inactive.
As to `Cc1ccc(OC[C@H](O)[C@H](C)NC(C)C)c2c1CCC2`, the result in assay [2], in [4], in assay [5] and in assay [7] was inactive. Further, the Potency in assay [3] was 1.58 µM (active) and 398 nM (active); in [8] it was over 46 µM; in assay [6] it was over 46 µM.
Take `CC(=O)C1=C(O)C=C2Oc3c(C(C)=O)c(O)c(C)c(O)c3[C@]2(C)C1=O`: the Potency is 2 µM (active) in assay [3], over 46 µM in assay [8] and over 46 µM in assay [6]. The call in assay [7] was inactive.
As for `CC(C)CCNC(=O)[C@H](CC(C)C)NC(=O)[C@H]1O[C@@H]1C(=O)O`, the result in assay [2], in [4] and in assay [5] was inactive. Moreover, the Potency in assay [8] was over 20.6 µM.
With `O=C(O)CC(O)(CC(=O)O)C(=O)O`, the Potency in assay [9] was over 92 µM; in assay [10], 58 µM (active); in assay [11], over 92 µM; in assay [12] it was over 92 µM; in [13], over 92 µM; in assay [14], over 92 µM. Moreover, the compound was classed as inactive in assay [7], in assay [15], in [16], in assay [17], in [18] and in assay [19]. Besides, the call in assay [20] was inactive.
Take `COC(C)=O`: the Potency in [9], in assay [10], in assay [11], in [12], in assay [13] and in assay [14] was over 92 µM each time. Also, the compound was called inactive in assay [7], in assay [15], in [16], in [17], in assay [18] and in [19]. In assay [20], the compound was classed as inactive.
`CN(C)CCCn1cc(C2=C(c3c[nH]c4ccccc34)C(=O)NC2=O)c2ccccc21`: the Potency is 7.94 µM (active) in assay [3], over 46 µM in assay [8] and over 46 µM in assay [6].
For `CN(C)Cc1ccccc1`, the Potency in [9], in assay [10], in [11], in assay [12], in [13] and in [14] was over 92 µM in each case. In addition, the compound was classed as inactive in assay [7], in assay [15], in [16], in [17], in assay [18] and in assay [19]. In addition, the compound was called inactive in [20].
As to `CCc1ccccc1OC[C@@H](O)CN[C@H]1CCCc2ccccc21`, the Potency in assay [3] was 12.6 µM (active); in [8], over 46 µM; in assay [6] it was over 46 µM. Further, in [7], the outcome was inactive.
As to `COc1ccc2[nH]c(=O)c3c(c2c1)OC(C)(C)C=C3`, the Potency in [3] was 0.316 µM (active); in assay [8] it was over 46 µM; in assay [6], over 46 µM. Also, the outcome in [7] was inactive.
In the case of `NCCCC(=O)O`, the result in [2], in [4] and in assay [7] was inactive. Besides, the Potency entry in assay [3] was “inactive”. Moreover, the Potency in [8] and in assay [6] was over 46 µM in each case.
Regarding `CCCCCCCCCC(=O)O`, the Potency in [9], in [10], in assay [11], in assay [12], in [13] and in assay [14] was over 92 µM each time. In addition, the outcome in assay [7], in assay [15], in [16], in assay [17], in assay [18] and in [19] was inactive. In addition, in assay [20], the result was inactive.

The values are drawn from PubChem BioAssay (NCATS).
